In the library only some 1.2% were active in any assay of this set; here they are far more common.
TSG101-PTAP inh: qHTS Assay for Iinhibitors of HIV-1 Budding by Blocking the Interaction of PTAP/TSG101; Fluorescence polarization, FITC-PTAP peptide / Tsg101 binding; Potency, µM (series often up to 115 µM), without a hit: top-dose activity change, negative = inhibition, hits mostly inhibitors; 340,000 tested, under 10 active; active = well fitted inhibition curve with a large enough effect in the main read-out, with a control signal flat, not every such curve was filed as active; inconclusive = small, poorly fitted or top-dose-only effect, or effect the other way, or a change in a side signal; inactive = no such curve, though single readings can be large or run the other way; also: potency is read from the fitted curve at half-maximal effect; % of control where 0% means no effect
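Fluorescence anisotropy tracks displacement of a FITC-tagged PTAP peptide (50 nM) from the Tsg101 binding domain (10 uM), following a 20 min room-temperature incubation at pH 7.5.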
BRCA1 expr act: qHTS Assay to Identify Small Molecule Activators of BRCA1 Expression; MCF7-BRCA1-FFLuc reporter, luminescence, 48 h; response scale: scaled: vehicle 0%, 10 µM genistein 100%; Potency, µM (top dose mostly 46.1 µM), without a hit: at the top dose activation, most hits filed as activators; 380,000 tested, 1.1% active; also: potency is read from the fitted curve at half-maximal effect; nearly all actives have a fitted effect of over 80% in size
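Activators of BRCA1 expression were detected as increased firefly luciferase luminescence in engineered MCF7 cells after 48 h compound incubation. Signals were scaled to genistein 10 microM as full activation.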
Apoferritin bind: qHTS Assay for Identification of Novel General Anesthetics; Ferritin light chain (Equus caballus), P02791; apoferritin/1-aminoanthracene competitive binding, fluorescence; Potency, µM (titrated, usually from 77.5 µM), without a hit: at the highest dose activity change, negative = displacement, actives largely listed as inhibitors; 350,000 tested, 0.074% active; also: potency is read from the fitted curve at half-maximal effect; % is scaled to controls: 0 for no effect and ±100 for the full control effect; nearly all actives have a fitted effect of over 20% in size
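Probe: 1-aminoanthracene (50% saturated, PBS). Protein: horse-spleen apoferritin, 10 uM. Incubation: 10 min, room temperature. Detection: 380 nm excitation, 535 nm emission. Analysis: normalized response, four-parameter Hill.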
ASM inhibitor: Inhibitors of Secretory Acid Sphingomyelinase (S-ASM): qHTS; placental ASM, HMU-PC fluorogenic substrate, 60 min; Potency, µM (highest dose often 57.5 µM), without a hit: top-dose activity change, negative = inhibition, most hits filed as inhibitors; 340,000 tested, 0.006% active; AID 504937, 2011; also: potency is read from the fitted curve at half-maximal effect
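Fluorogenic HMU-PC substrate (9 uM final) is turned over by placental ASM in 60 min at 37 C after a 10 min compound preincubation. Reaction ended by alkaline stop (pH 10), with fluorescence read at 386/447 nm.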
TSHR antagonist: Antagonists of the Thyroid Stimulating Hormone Receptor: HTS campaign; 330,000 tested, 0.2% active; TSHR-expressing cells, TSH-stimulated cAMP HTRF, 2 h; stronger effect = lower value; activity change, negative = inhibition, % at 11.5 µM; Thyrotropin receptor (Homo sapiens), P16473; AID 504810, 2011;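 active = activity change below a set negative limit, meaning inhibition stronger than a set level, cut at about -70% in these data; inconclusive = activity change between two set negative limits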; also: % is scaled to controls: 0 for no effect and ±100 for the full control effect
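Read-out is FRET at 665 nm (cryptate excitation 337 nm) from a cryptate-tagged anti-cAMP antibody, competed by cell cAMP against cAMP-d2. Compounds are tested on freshly harvested TSHR cells challenged with 4nM TSH (EC80) for 2 hours at 37 deg C.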
The depositor's hits bear a star; i = inactive; ? = inconclusive; . = no result shown; [ ] = remark or other dose. Unless noted, calls follow the shape of the dose curve; as a rule, active = well fitted curve in the direction sought with a large enough effect; inconclusive = small, poorly fitted or top-dose-only effect, or another doubt; inactive = no such curve, though single readings can be large; an effect the other way counts as inactive or inconclusive.

SMILES	TSG101-PTAP inh	BRCA1 expr act	Apoferritin bind	ASM inhibitor	TSHR antagonist
c1ccc(-c2noc(-c3cccc4ccccc34)n2)nc1	-7%	-15%	-21%	-11%	-7
O=C(NCC1CCCO1)c1ccc(COc2ccccc2)cc1 (stereo not given)	-4%	11µM*	-7%	4%	11
O=Cc1ccc(OCc2ccc3ccccc3c2)cc1	0%	4.5µM*	?	-3%	-4
O=C(CN1CCN(C(=O)c2ccccc2)CC1)Nc1ccc(Cl)cc1F	-3%	-17%	-9%	5%[11.5 µM]	-79*
c1ccc(COc2ccc(-c3csnn3)cc2)cc1	-5%	5.6µM*	-7%	0%	37
CCCCOc1ccc(C(=O)Nc2ccc3c(c2)OCO3)cc1	-1%	10%	-3%	5%	7
COc1cccc(OCc2cc(C(=O)NCCc3cccc(C)n3)no2)c1	-2%	0%	-17%	1%	9
COc1ccc2nc(SCC(=O)C(C)(C)C)[nH]c2c1	-4%	7.9µM*	-7%	0%	2
Nc1ccccc1NC(=O)c1ccc(CNC(=O)OCc2cccnc2)cc1	.	.	-6%	.	.
C1=Nc2ccccc2/C1=C/c1ccccc1	.	-5%	.	.	.
CO[C@H]1COC(=O)[C@@H](C)COC(=O)[C@@H](COCc2ccccc2)NC(=O)C/C=C\[C@H]1C	.	.	-8%[15.3 µM]	.	.
FC(F)(F)C(F)(F)C(F)(F)c1nc2ccccc2[nH]1	.	11%	.	.	.
COc1cccc(NC(=O)C(C)C)c1	-2%	-1%	.	9%	-12
Cc1ccc(NC(=O)c2ccc3c(c2)NC(=O)CS3)nc1	-2%	7.9µM*	.	1%	14
O=C(Oc1ccc(-c2cnc3ccccc3n2)cc1)c1cccc([N+](=O)[O-])c1	2%	3.2µM*	-11%	3%	-3
Cc1c(CCNC=O)cc(C)c2c3c(oc12)CCCC3	0%	10µM*	.	-2%	.
COc1ccc2cc([S+]([O-])Cc3ncc(C)c(OC)c3C)nc2c1	.	.	.	.	-7
O=c1cc(-c2ccccc2)oc2ccc(O)cc12	-4%	2.8µM*	-4%	-3%	-7
CCn1c2ccccc2c2cc(NC(=O)CN(C)CC(=O)Nc3ccc(N4CCOCC4)cc3)ccc21	-3%	-38%	10%	-13%	4
O=C(NNc1ccccc1C(F)(F)F)c1sccc1Cl	.	0%	.	.	.
CC[C@H](C)[C@H](NC(=O)[C@H](Cc1ccc(O)cc1)NC(=O)[C@H](Cc1cnc[nH]1)NC(=O)[C@H](CCCNC(=N)N)NC(=O)[C@H](CC(C)C)NC(=O)[C@H](C)NC(=O)[C@@H](N)CO)C(=O)N[C@@H](CC(N)=O)C(=O)N[C@@H](CC(C)C)C(=O)N[C@H](C(=O)N[C@H](C(=O)N[C@@H](CCCNC(=N)N)C(=O)N[C@@H](CCC(N)=O)C(=O)N[C@@H](CCCNC(=N)N)C(=O)N[C@@H](Cc1ccc(O)cc1)C(N)=O)[C@@H](C)O)[C@@H](C)CC	.	.	-3%	.	.

Compound activity as filed in PubChem.
